This is an account of results in PubChem BioAssay (NCATS).

The nature of test [1]: Primary qHTS for small molecule stabilizers of the endoplasmic reticulum resident proteome: Secreted ER Calcium Modulated Protein (SERCaMP) assay (AID 1508630; active = well fitted curve in the direction sought with a large enough effect; an effect the other way counts as inactive or inconclusive; also: % is scaled to controls: 0 for no effect and ±100 for the full control effect). In outline:
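The SH-SY5Y reporter protocol was run at 3 concentrations up to 38.3 uM (primary) or 11 concentrations (follow-up): 16 h compound, 100 nM thapsigargin for 4 h, then extracellular luciferase luminescence.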
For orientation: In qHTS, concentration-response curves come from the screen itself.

Test [2] is described as follows: A High-Content qHTS Against Drug Library for the Identification of Small Molecules that Inhibit DYT1 Early Onset Primary Dystonia-Associated Cell Pathology (AID 1645839; calls by dose curve; also: potency is read from the fitted curve at half-maximal effect; as to % pathology change, negative = correction: series mostly up to about 46 µM). In a few lines:
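High-content imaging quantified EGFP-TorsinA mislocalization in HEK293-derived cells inducibly expressing DYT1 mutant torsinA, after 48 h exposure to compound given together with tetracycline induction. Cell count served as a toxicity channel alongside %pathology.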

Test [3] has as its target Cytochrome P450 2D6 (Homo sapiens) (UniProt P10635). Kind of test: Cytochrome P450 family 2 subfamily D member 6 (CYP2D6) small molecule antagonists: luciferase biochemical (cell-free) qHTS assay (AID 1645840). Also: nearly all actives have a fitted effect of over 55% in size. Also: potency is read from the fitted curve at half-maximal effect. As to activity change, negative = inhibition: series mostly up to about 57 µM; % is scaled to controls: 0 for no effect and ±100 for the full control effect. In a few lines:
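P450-Glo CYP2D6 system: proluciferin substrate converted by enzyme to luciferin, read by luminescence proportional to activity. Enzyme-substrate mix with compound 10 min at room temperature, then NADPH regeneration 1 h before detection reagent.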

The target of test [4] is Cytochrome P450 2C9 (Homo sapiens) (UniProt P11712). Kind of test: Cytochrome P450 family 2 subfamily C member 9 (CYP2C9) small molecule antagonists: luciferase biochemical (cell-free) qHTS assay (AID 1645842). Also: nearly all actives have a fitted effect of over 55% in size. Also: potency is read from the fitted curve at half-maximal effect. As to activity change, negative = inhibition: series mostly up to about 57 µM; % is scaled to controls: 0 for no effect and ±100 for the full control effect. In outline:
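P450-Glo CYP2C9 system: proluciferin substrate with enzyme in mix containing 0.4% BSA, 10 min at room temperature, then NADPH regeneration solution added and incubated 1 h at 37C. Detection reagent stopped reaction; luminescence read after 20 min as RLU.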

In test [5] the target is Cytochrome P450 3A4 (Homo sapiens) (UniProt P08684). In words: Cytochrome P450 family 3 subfamily A member 4 (CYP3A4) small molecule antagonists: luciferase qHTS assay (AID 1645841). Also: nearly all actives have a fitted effect of over 45% in size. In outline:
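Luminescent CYP3A4 activity readout: compounds plus enzyme-substrate mix 10 min at room temperature, reaction started with NADPH regenerating system for 1 h, stopped with detection reagent, read after 20 min. Ketoconazole served as control.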

In the next test the target is Papain (Carica papaya) (UniProt P00784). Kind of test: Primary qHTS assay for inhibitors of the protease papain (AID 1645873; active = well fitted curve in the direction sought with a large enough effect; an effect the other way counts as inactive or inconclusive;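 also: papain turnover of Z-FR-AMC read as the AMC fluorescence gain over 10 min; series mostly up to about 50 µM; % is scaled to controls: 0 for no effect and ±100 for the full control effect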).
Sequence of Papain (Carica papaya) (P00784 whole entry, looked up): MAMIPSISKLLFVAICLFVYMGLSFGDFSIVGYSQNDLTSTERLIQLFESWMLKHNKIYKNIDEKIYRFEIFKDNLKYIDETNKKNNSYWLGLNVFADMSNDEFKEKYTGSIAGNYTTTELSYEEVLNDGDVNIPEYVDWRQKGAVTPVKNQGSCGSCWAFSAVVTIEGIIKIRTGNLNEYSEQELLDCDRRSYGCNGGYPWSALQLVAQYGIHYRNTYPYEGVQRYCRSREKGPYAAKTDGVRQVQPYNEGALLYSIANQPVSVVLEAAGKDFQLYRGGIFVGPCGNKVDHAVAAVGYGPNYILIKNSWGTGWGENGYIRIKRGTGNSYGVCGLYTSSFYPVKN

Results filed as inconclusive are left out. Unmarked numbers belong to inactive results. Calls of active or inactive are those of the source. Unless noted, calls follow the shape of the dose curve; as a rule, active = well fitted curve in the direction sought with a large enough effect in the repeat runs; inconclusive = weak or mixed curves; inactive = no such curve, though single readings can be large; an effect the other way counts as inactive or inconclusive.

Sequence of Cytochrome P450 2C9 (Homo sapiens) (P11712 whole entry, looked up): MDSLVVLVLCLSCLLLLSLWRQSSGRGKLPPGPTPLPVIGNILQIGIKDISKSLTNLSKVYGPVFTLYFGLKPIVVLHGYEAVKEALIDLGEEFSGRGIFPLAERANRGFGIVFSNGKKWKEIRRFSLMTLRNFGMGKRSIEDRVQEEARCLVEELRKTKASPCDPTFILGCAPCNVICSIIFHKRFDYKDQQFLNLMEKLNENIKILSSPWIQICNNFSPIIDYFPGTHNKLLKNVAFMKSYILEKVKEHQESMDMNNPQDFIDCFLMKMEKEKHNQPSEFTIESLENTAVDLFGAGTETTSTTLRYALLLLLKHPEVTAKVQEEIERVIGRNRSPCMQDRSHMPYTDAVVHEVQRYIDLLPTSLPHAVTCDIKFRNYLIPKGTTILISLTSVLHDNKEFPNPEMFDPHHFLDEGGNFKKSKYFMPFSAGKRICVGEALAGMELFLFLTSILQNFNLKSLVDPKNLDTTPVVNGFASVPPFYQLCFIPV
Sequence of Cytochrome P450 2D6 (Homo sapiens) (P10635 whole entry, looked up): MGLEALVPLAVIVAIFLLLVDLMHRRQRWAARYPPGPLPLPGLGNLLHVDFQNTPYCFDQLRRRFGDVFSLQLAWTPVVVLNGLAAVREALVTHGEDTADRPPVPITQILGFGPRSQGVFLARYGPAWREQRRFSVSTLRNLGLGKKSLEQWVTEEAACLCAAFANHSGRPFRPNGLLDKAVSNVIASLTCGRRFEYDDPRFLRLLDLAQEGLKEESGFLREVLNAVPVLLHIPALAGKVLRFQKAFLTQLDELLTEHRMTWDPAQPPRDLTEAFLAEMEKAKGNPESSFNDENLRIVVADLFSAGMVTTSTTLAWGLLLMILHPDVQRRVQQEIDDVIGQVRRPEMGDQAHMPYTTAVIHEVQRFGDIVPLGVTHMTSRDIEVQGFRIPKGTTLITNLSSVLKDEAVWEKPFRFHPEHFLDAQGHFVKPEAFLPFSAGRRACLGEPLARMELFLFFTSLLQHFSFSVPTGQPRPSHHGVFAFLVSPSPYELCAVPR
Sequence of Cytochrome P450 3A4 (Homo sapiens) (P08684 whole entry, looked up): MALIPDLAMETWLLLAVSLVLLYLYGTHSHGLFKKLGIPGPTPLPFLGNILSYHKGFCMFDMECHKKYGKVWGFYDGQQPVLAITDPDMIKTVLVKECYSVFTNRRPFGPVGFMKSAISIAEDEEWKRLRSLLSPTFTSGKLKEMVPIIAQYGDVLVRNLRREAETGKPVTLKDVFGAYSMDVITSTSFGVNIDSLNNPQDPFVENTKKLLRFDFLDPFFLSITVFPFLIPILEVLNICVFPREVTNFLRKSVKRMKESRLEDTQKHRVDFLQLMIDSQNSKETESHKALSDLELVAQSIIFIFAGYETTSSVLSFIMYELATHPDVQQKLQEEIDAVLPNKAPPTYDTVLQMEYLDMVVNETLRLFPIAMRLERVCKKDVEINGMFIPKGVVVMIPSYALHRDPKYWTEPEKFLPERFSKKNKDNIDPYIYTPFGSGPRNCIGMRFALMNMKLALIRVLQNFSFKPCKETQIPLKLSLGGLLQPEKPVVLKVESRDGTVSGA

With `COc1ccccc1CNCCCCCCNCCCCCCCCNCCCCCCNCc1ccccc1OC`, in test [1], the Potency result was “inactive”.

Regarding `CCCCCC(O)c1cccc(OCc2ccc3ccccc3n2)c1` (centres undefined), the Potency result in test [1] was “inactive”.

`CCOc1ccc2nc(S(N)(=O)=O)sc2c1`: the Potency entry in test [1], in test [2] and in test [3] was “inactive” in each case.

As for `N=c1ccn2c(n1)O[C@H]1[C@H](O)[C@@H](CO)O[C@H]12`, the Potency entry in test [1] is “inactive”.

With `CN1CCc2cccc3c2C1Cc1ccc(O)c(O)c1-3` (centres undefined), the Potency entry in test [1] is “inactive”.

As for `CCCC1(C)C(C#N)(C#N)C1(C#N)C#N`, in test [1], the Potency entry was “inactive”.

On to `C[C@@H](NC(=O)/C(C#N)=C/c1ccc(O)c(O)c1)c1ccccc1`, for which the Potency result in test [1] is “inactive”.

On to `O=C(O)[C@@H]1C[C@@H](C(=O)O)N1`, for which the Potency entry in test [1] is “inactive”.

Take `N=C(N)SCCc1ccc(CCSC(=N)N)cc1`: in test [1], the Potency result was “inactive”.

On to `CCCCN1CCC(n2c(=O)[nH]c3ccccc32)CC1`, for which, in test [1], the Potency result was “inactive”.

On to `CC(C(=O)O)c1ccc(C(=O)c2cccs2)cc1` (centres undefined), for which the Potency entry in test [1], in test [2] and in test [3] was “inactive” each time. Besides, the Potency in test [4] is 7.76 µM (active).

In the case of `C/C(=N\O)c1ccc(OCC(=O)N2CCCCC2)cc1`, the Potency result in test [1], in test [2], in test [3] and in test [4] was “inactive” each time.

Regarding `CCCCCCCCCCCCCCCC(=O)OC(C)C`, the Potency entry in test [1], in test [2] and in test [4] was “inactive” in each case.

Consider `O=C(O)Cc1ccc(-c2ccccc2)cc1`, for which the Potency entry in test [1], in test [2], in test [3] and in test [4] was “inactive” each time.

As for `Cc1cc(O)c2ccccc2c1O`, the Potency entry in test [1] was “inactive”. Besides, the Potency in test [3] was 11 µM (active).

Take `Cc1nc2ccccc2n1Cc1ccc(Cl)cc1`: the Potency result in test [1] and in test [2] was “inactive” in each case. Further, the results for the Potency in test [3] and in test [4] were 7.76 µM (active) and 11 µM (active), respectively.

As for `Cc1c(N)c(=O)n(-c2ccccc2)n1C`, the Potency result in test [1], in test [2] and in test [3] was “inactive” in each case.

In the case of `Nc1ccc(O)c(C(=O)O)c1`, the Potency result in test [1], in test [2], in test [3] and in test [4] was “inactive” throughout.

Regarding `CCC1C(=O)OCC1Cc1cncn1C` (centres undefined), the Potency result (in test [1]; in test [2]; in test [3]; in test [4]; with Papain (Carica papaya)) was “inactive” throughout. In test [5], the call was inactive.

In the case of `CCCCCCCC/C=C/C(=O)O`, the Potency entry in test [1], in test [2], in test [3] and in test [4] was “inactive” in each case.

On to `O=C(O)c1ccccc1Nc1cccc(C(F)(F)F)c1`, for which the Potency result in test [1], in test [3] and in test [4] was “inactive” throughout.

As to `O=C(O)Cc1cccc(-c2cc(CCCCCCc3ccc(O[C@H]4O[C@H](CO)[C@@H](O)[C@H](O)[C@@H]4O)c(-c4cccc(CC(=O)O)c4)c3)ccc2O[C@H]2O[C@H](CO)[C@@H](O)[C@H](O)[C@@H]2O)c1`, the activity change, negative = inhibition was -18.9% [at 0.478 µM] in test [1], -6.59% [at 0.91 µM] in test [3] and 11.7% [at 0.91 µM] in test [4]. Besides, the % pathology change, negative = correction in test [2] was -6.26% [at 0.369 µM].

In the case of `CN1CC(=O)N/C1=N/C(=O)Nc1cccc(Cl)c1`, the Potency result (in test [1]; in test [2]; in test [4]; with Papain (Carica papaya)) was “inactive” each time.

In the case of `c1ccc2sc(SSc3nc4ccccc4s3)nc2c1`, the Potency result in test [1], in test [2] and in test [3] was “inactive” throughout. Besides, the Potency in test [4] was 9.52 µM (active).

For the molecule `O=C(Nc1ccc(C(=O)O)c(O)c1)c1ccccc1`, the Potency entry in test [1] and in test [2] was “inactive” in each case. Also, in test [3], the Potency is 13.8 µM (active).

Turning to `Cc1[nH]cnc1CN1CCc2c(c3ccccc3n2C)C1=O`, the Potency entry in test [1] and in test [2] was “inactive” in each case. Moreover, the Potency in test [3] was 7.76 µM (active); in test [4], 1.55 µM (active).

For the molecule `CNC(=O)c1c(I)c(NC(=O)CCCCC(=O)Nc2c(I)c(C(=O)O)c(I)c(C(=O)NC)c2I)c(I)c(C(=O)O)c1I`, the Potency result in test [1], in test [2], in test [3] and in test [4] was “inactive” in each case.

Regarding `C#C[C@]1(O)CC[C@H]2[C@@H]3CCc4cc(O)ccc4[C@H]3CC[C@@]21C`, the Potency entry in test [1] and in test [3] was “inactive” throughout.

Regarding `COc1cccc2c1C(=O)c1c(O)c3c(c(O)c1C2=O)C[C@@](O)(C(=O)CO)C[C@@H]3O[C@H]1C[C@H](N)[C@H](O[C@@H]2CCCCO2)[C@H](C)O1`, the Potency result in test [1] and in test [3] was “inactive” each time. The Potency was 10 µM (active) in test [2] and 12.3 µM (active) in test [4].

Consider `COc1ccnc2c1CCCCC2S(=O)c1nc2ccccc2[nH]1` (centres undefined), for which the Potency entry in test [1] and in test [2] was “inactive” each time. Besides, the figures for the Potency in test [3] and in test [4] were 0.347 µM (active) and 9.77 µM (active), respectively.

Regarding `CC(C)(C)c1nnc(NS(=O)(=O)c2ccc(N)cc2)s1`, the Potency result in test [1], in test [2], in test [3] and in test [4] was “inactive” throughout.

In the case of `COc1cc2c3cc1Oc1cc(ccc1O)C[C@@H]1c4c(cc(OC)c(O)c4Oc4ccc(cc4)C[C@@H]3N(C)CC2)CC[N+]1(C)C`, the Potency entry in test [1], in test [2], in test [3] and in test [4] was “inactive” each time.

As for `c1ccc(CCNc2nc(-c3ccccc3)cs2)cc1`, the Potency entry in test [1] and in test [2] was “inactive” each time. Also, the Potency in test [3] and in test [4] was 5.49 µM (active) in each case.

On to `Oc1c(Br)cc(Br)c2cccnc12`, for which the Potency entry in test [1], in test [3] and in test [4] was “inactive” throughout. In test [2], the Potency was 5.62 µM (active). Further, the molecule was classed as inactive in test [5].

Consider `CCCSc1ccc2nc(NC(=O)OC)[nH]c2c1`, for which the Potency entry in test [1], in test [3] and in test [4] was “inactive” throughout.

For the molecule `CCCCCCOc1ccccc1C(N)=O`, the Potency entry in test [1] and in test [2] was “inactive” throughout. In addition, the Potency in test [4] was 8.71 µM (active).
